# From ChEMBL document CHEMBL3433997, “St. Jude Leishmania screening dataset” (2016)
# Experiments:
# Type in all cases: functional
# [1] = target: Solute carrier family 2, facilitated glucose transporter member 1 (Homo sapiens) (UniProt P11166); experiment: ST_JUDE_LEISH: Cytotoxicity at 2uM final concentration against transgenic Leishmania Mexicana promastigotes LmGLUT1 that are glucose transport deficient and complemented with the human glucose transporter GLUT1. Activity is measured by DNA content using SYBR green in vitro
# Chain of Solute carrier family 2, facilitated glucose transporter member 1 (Homo sapiens) (P11166 whole entry): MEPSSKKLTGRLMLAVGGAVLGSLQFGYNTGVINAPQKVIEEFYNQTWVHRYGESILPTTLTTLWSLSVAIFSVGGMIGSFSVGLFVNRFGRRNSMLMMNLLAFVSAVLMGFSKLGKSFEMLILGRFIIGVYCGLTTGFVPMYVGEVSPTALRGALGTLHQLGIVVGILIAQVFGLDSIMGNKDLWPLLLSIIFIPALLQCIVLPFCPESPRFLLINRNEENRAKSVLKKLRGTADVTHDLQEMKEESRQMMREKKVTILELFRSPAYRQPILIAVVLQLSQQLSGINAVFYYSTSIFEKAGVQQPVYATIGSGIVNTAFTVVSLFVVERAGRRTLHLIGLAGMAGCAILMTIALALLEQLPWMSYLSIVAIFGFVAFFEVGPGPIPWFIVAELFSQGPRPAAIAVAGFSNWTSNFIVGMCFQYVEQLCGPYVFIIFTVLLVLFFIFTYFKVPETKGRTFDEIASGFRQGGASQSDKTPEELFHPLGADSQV
# [2] = target: Hexose transporter 1 (Plasmodium falciparum) (UniProt O97467); experiment: ST_JUDE_LEISH: Cytotoxicity at 2uM final concentration against transgenic Leishmania Mexicana promastigotes LmPfHT that are glucose transport deficient and complemented with the Plasmodium falciparum hexose transporter. Activity is measured by DNA content using SYBR green in vitro
# [3] = target: Glucose transporter (Leishmania mexicana) (UniProt O61059); experiment: ST_JUDE_LEISH: Cytotoxicity at 2uM final concentration against transgenic Leishmania Mexicana promastigotes LmGT2 that are glucose transport deficient and complemented with the L. Mexicana glucose transporter 2. Activity is measured by DNA content using SYBR green in vitro
Structure (SMILES),inhibition [1] [%],inhibition [2] [%],inhibition [3] [%]
O=C(NCC1CCN(CC2CCCCC2)C1)c1cc(-c2cccc(C(F)(F)F)c2)cs1 (stereo not drawn),-1.1,-0.44,-2.1
O=C(NCc1ccc(C(=O)NC2CCCCC2)cc1)c1ccc(O)c(-c2ccc(Cl)c(Cl)c2)c1,2.46,1.38,1.41
C=Cc1ccc(-c2c(C)[nH]c(C)c(Br)c2=O)cc1,0.56,1.38,-0.92
OCC1CCN(Cc2ccc(-c3cccc(-c4nc5cc(C(F)(F)F)ccc5[nH]4)c3)cc2)CC1,-1,1.12,7.35
Cc1cccc2nc(-c3ccc(-c4cccc(C(=O)NCCN5CCCC5)c4)s3)[nH]c12,10.1,10.7,9.13
CN1CCC(NCc2ccc(-c3cccc(S(=O)(=O)NCc4ccccc4)c3)cc2)CC1,2.23,3.01,-1.01
CC(C)(C)CN1C(=O)C(c2ccccc2)(c2ccccc2)N=C1N,2.88,2.58,1.88
CCNc1cc(C(=O)N[C@@H](Cc2ccccc2)[C@H](O)CNC(C)(C)Cc2ccccc2)cc(N2CCCC2=O)c1,3.58,0.61,0.81
c1cn(CCCNc2ncc(-c3ccsc3)c(-c3nccs3)n2)cn1,11,10.1,9.4
COc1ccc2nccc([C@@H](O)CN3CCC(NCc4cc5cc(Cl)ccc5[nH]4)CC3)c2c1,12.5,28.1,2.75
CC(C)NCc1cccc(-c2cccc(NC(=O)c3cccc(Cl)c3)c2)c1,-0.03,0.9,4.05
CN(C(=O)c1cc2c(-c3cncnc3)cccc2[nH]1)c1ccccc1,2.07,-0.81,-0.72
O=C(Nc1ccc(C(F)(F)F)cc1)Nc1cccc([N+](=O)[O-])c1,2.81,2.48,3.51
COc1cc(Cc2cnc(N)nc2N)cc(OCCCCC2SC(=O)NC2=O)c1OC (stereo not drawn),2.3,0.84,1.34
C=CCc1cc(Cc2cnc(N)nc2N)c2ccc(C)nc2c1OC,8.65,6.7,5.13
C=CCOC(=O)N1CCC(CNCc2ccc(-c3cccc(-c4nc5cccc(C)c5[nH]4)c3)cc2)C1 (stereo not drawn),-0.46,-0.4,-2.77
Cc1nc(C)c(-c2ccc(Br)cc2)c(O)c1Br,-0.12,-1.35,-2.85
CON(CCCN(C)C)C(=N)N,0.55,2.02,0.26

Structure (SMILES),inhibition [1] [%],inhibition [2] [%],inhibition [3] [%]
Cc1cc2nc(-c3ccc(/C=C/C(=O)NC4CCN(Cc5ccccc5)CC4)cc3)[nH]c2cc1C,0.58,-0.75,-2.3
CN(C)CCNC(=O)c1cccc(-c2cnc3ccc(NCc4ccc(Cl)c(Cl)c4)nn23)c1,8.3,8.99,7.6
O=C(Nc1ccc(Cn2ncc(N3CCCNCC3)c(Cl)c2=O)cc1)Nc1ccc(OCc2ccccc2)cc1,-0.85,-0.65,-1.2
OC(c1ccccc1)C1CN(CCc2ccccc2)CCC1(O)c1ccccc1 (stereo not drawn),0.73,-1.7,-1.32
CSc1ccc(CN2CCC(CNC(=O)c3cc(-c4ccccc4F)cs3)C2)cc1 (stereo not drawn),0.69,-0.86,-3.72
COC(=O)c1cccc(CNCc2cccc(-c3cccc(-c4nc5cc(F)ccc5[nH]4)c3)c2)c1,5.23,5.92,4.97
O=C(/C=C/c1ccc(Cl)c(Cl)c1)NCCCCCN1CCCN(C(=O)Nc2ccc(OC(F)F)cc2)CC1,3.05,1.15,0.91
Cc1ccc(C(C(=O)Nc2ccc(N3CCNCC3)c(Cl)c2)c2ccccc2)cc1 (stereo not drawn),4.78,0.84,1.72
CCC(CN1C(=N)NC(c2ccccc2)(c2ccccc2)C1=O)c1ccccc1 (stereo not drawn),-0.75,-2.3,0.9
COc1ccc2c(N/N=C/c3ccc([N+](=O)[O-])cc3)ccnc2c1,6.14,4.33,2.7
CCCCCCCCCCN1C(=O)C2C(CCCCNC(C)=O)NC3(C(=O)N(Cc4ccc(C(C)(C)C)cc4)c4ccccc43)C2C1=O (stereo not drawn),9.76,9.32,3.53
COc1cc(OC)cc(-c2nc3ccc(OCCN(C)C)c(C#N)c3[nH]2)c1,0.95,4.09,2.21
COc1cc(C(=O)Nc2cccc(-c3nc4ccccc4[nH]3)c2)cc(OC)c1OC,4.34,1.94,-3.56
COc1cc(-c2cc(-c3ccc(OCCN(C)C)cc3)[nH]c2-c2ccncc2)ccc1Cl,0.75,0.72,2.28
CC(C)Oc1cc2c(cc1NS(=O)(=O)c1ccc(-c3ccc(Cl)s3)cc1F)CCN(C)CC2,39.9,5.23,1.77
Cc1c(-c2cccc(Br)c2)[nH]c2nc(N)nc(N)c12,1.29,2.55,0.97
CC(=O)c1ccc(NC(=O)Nc2ccc(N(C)c3ccnc(Nc4cccc(CS(C)(=O)=O)c4)n3)cc2)cc1,-0.18,0.54,4.04
Brc1cc2c(cc1C=NNc1nc(=Nc3ccccc3)[nH]c(=Nc3ccccc3)[nH]1)OCO2,3.97,3.42,-2.12
